Source: PubChem
Rows were chosen to be rich in hits. Some 2.4% of all compounds tested hit in one or more screens of this group.
CHO-K1 Ca PAM: counter-screen for M1 PAMs: effect in parental CHO-K1 cells | ATP EC20, Fluo-8 calcium fluorescence; 0% at ATP EC20, 100% at ATP max | hit rate 0.02% among 360,000 | AID 602247 | activation, % at 3 µM;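 active = activation above the run cutoff, the mean activation of all test compounds plus 3 SD, cut at about 40% in these data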;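 also: peak over basal fluorescence ratio in a 140 s read after ATP addition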
M1 ag parental: M1 agonist counterscreen hit in parental CHO-K1 cells; Fluo-8 calcium fluorescence; scaled to maximal ATP response, vehicle zero; activation, % at 3 µM; hit rate 0.48% among 360,000; in the data active = activation above about 15%;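 also: untransfected CHO-K1 host cells lacking M1 receptor as counterscreen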
CHRM1 PAM: potentiates human M1 receptor response to acetylcholine; hit rate 0.088% among 360,000; P11229; CHO-K1 hM1, Fluo-8 calcium fluorescence, ACh EC20; 0% = ACh EC20, 100% = maximal ACh; AID 588819; activation, % at 3 µM; in the data active = activation above about 19%, passing the limit was not always enough
Target sequence (P11229 whole entry, looked up): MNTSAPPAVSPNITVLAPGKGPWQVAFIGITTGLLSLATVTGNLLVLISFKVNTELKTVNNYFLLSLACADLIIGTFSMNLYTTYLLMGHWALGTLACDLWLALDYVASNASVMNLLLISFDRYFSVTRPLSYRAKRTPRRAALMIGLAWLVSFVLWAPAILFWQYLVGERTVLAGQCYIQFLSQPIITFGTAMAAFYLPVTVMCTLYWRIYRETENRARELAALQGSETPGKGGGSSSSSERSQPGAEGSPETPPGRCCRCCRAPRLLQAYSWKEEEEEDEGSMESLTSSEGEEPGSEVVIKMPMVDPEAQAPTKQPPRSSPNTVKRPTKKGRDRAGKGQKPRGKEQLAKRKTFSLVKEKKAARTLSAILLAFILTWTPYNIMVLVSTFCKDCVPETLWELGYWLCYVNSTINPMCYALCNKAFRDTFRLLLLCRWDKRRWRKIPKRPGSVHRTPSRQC
M1 antag: blocks human M1 muscarinic receptor; hit rate 1.3% among 360,000; P11229; inhibition, % at 3 µM; CHO-K1 hM1, Fluo-8 calcium fluorescence, ACh EC80 antagonist; AID 588852;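 active = percent inhibition above its own plate's cutoff, namely the mean of that plate's compound wells plus 3 SD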;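 also: peak over basal fluorescence ratio during 140 s after agonist addition; 0% = ACh EC80 plus DMSO and 100% = DMSO alone without agonist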
CHRM1 agonist: activates human CHRM1 receptor | CHO-K1 hM1, Fluo-8 calcium fluorescence, agonist mode; 0% DMSO, 100% acetylcholine EC100 | activation, % at 3 µM | hit rate 0.33% among 360,000;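 active = activation above the run's mean compound activation plus 3 SD, cut at about 16% in these data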;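 also: peak over basal fluorescence ratio within a 140 s kinetic read after compound addition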
CHO-K1 Ca antag: counter-screen for M1 antagonists: effect in parental CHO-K1 cells | ATP-induced calcium, Fluo-8 fluorescence | inhibition, % at 3 µM | hit rate 0.6% among 360,000;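 active = inhibition above a per-plate cutoff, the plate's mean sample inhibition plus 3 SD, cut at about 24% in these data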;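 also: 0% = DMSO plus EC80 ATP and 100% = DMSO alone without ATP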
Active calls of the source: *; . = not tested or not shown.

SMILES	CHO-K1 Ca PAM	M1 ag parental	CHRM1 PAM	M1 antag	CHRM1 agonist	CHO-K1 Ca antag
COc1ccc(C(=O)NCc2cccs2)cc1S(=O)(=O)N1CCOCC1	-1	1	6	-4	-4	-6
CCCC(O)(c1ccccc1)C(CN1CCOCC1)c1ccccc1 (stereo not drawn)	13	0	11	-16	-4	-27
COc1ccc(N2CCN(c3cncc(C)n3)CC2)cc1	-12	1	-6	8	-1	10
O=C(Nc1ccc2c(c1)OCCO2)C(c1cc2ccccc2o1)N1CCN(C/C=C/c2ccccc2)CC1 (stereo not drawn)	46*	2	-25	36*	-3	-30
CC(C)Oc1ccc(S(=O)(=O)N2CCOCC2)cc1NC(=O)c1ccc(N2CCCC2=O)cc1	5	1	-2	9	-2	-10
Cc1cc(C)cc(Cn2cc(CN3CC(N4CCN(CCO)CC4)CS3(=O)=O)nn2)c1 (stereo not drawn)	10	0	.	.	.	7
Cc1cc(C)n2nc(-c3ccccc3)c(-c3ccccc3)c2n1	7	0	15	-13	-1	-9
CC(C)C(=O)Nc1ccc2c(c1)nc1n2CCSC1	16	1	11	-9	-1	-11
O=C(CSc1ccc(-c2ccccn2)nn1)NCc1ccccc1	7	4	-5	37*	-4	0
COc1ccc(C2CC(=O)c3cnc(NC(=O)c4ccccc4)nc3C2)c(OC)c1 (stereo not drawn)	-4	0	4	1	-1	24*
COc1ccc(C(c2nnnn2C2CCCCC2)N2CCN(C/C=C/c3ccccc3)CC2)cc1 (stereo not drawn)	-10	0	-26	87*	-7	-2
O=C(CN1CCN(Cc2ccccc2Cl)CC1)N/N=C/c1ccco1	10	17*	2	-1	-5	1
O=[N+]([O-])c1ccc(N/N=C/c2c[nH]c3ccccc23)cc1	-8	15*	-7	34*	14	26*
CCCC#CCN1CCN(C23CC4CC(CC(C4)C2)C3)CC1	-1	0	-25	47*	-11	-6
O=C1OCC/C1=C\NCCCCCCCCN/C=C1\CCOC1=O	20	0	15	-23	-4	-19
O=C1c2ccccc2CC1Sc1nnc(-c2ccncc2)o1 (stereo not drawn)	-7	0	4	-4	1	24*
CC(C)CN1C(=O)C(=O)N(CC(=O)N2c3ccccc3NC(=O)CC2C)C1=O (stereo not drawn)	9	1	8	-12	-1	-13
CSCC[C@H](NC(=O)Cc1c(C)c2c(cc(C)c3c(C)coc32)oc1=O)C(=O)O	11	0	10	-8	-3	-8
Cc1c(O[C@@H]2O[C@H](CO)[C@@H](O)[C@H](O)[C@H]2O)c(CO)c(O[C@@H]2O[C@H](CO)[C@@H](O)[C@H](O)[C@H]2O)c2c1O[C@@H](c1ccccc1)C[C@@H]2O	17	1	11	-2	-2	-9
CCC(C)NC(=O)CSc1ccc(NC(C)=O)cc1 (stereo not drawn)	5	0	4	6	-4	6
Cc1cc(C)cc(NC(=O)c2ccc(CSc3nnc(C)s3)cc2)c1	-4	4	-12	36*	0	16
COc1ccc(CCNC(=O)c2ccc(Cl)c(S(=O)(=O)N3CCCC3)c2)cc1	0	16*	-9	5	0	-6
CC(=O)N1c2ccc(S(=O)(=O)NCCc3ccccc3)cc2CC1C (stereo not drawn)	-3	10	-14	29*	1	11
CCn1c(SCC(=O)NCCc2ccccc2)nnc1-c1cccs1	10	0	4	-12	-3	6
Fc1ccc(Nc2nnc(C(F)(F)F)s2)cc1Cl	-22	15	-15	37*	0	41*
SMILES	CHO-K1 Ca PAM	M1 ag parental	CHRM1 PAM	M1 antag	CHRM1 agonist	CHO-K1 Ca antag
COC(C[C@H](O)[C@@H](C)[C@@H](O)COCc1ccccc1)OC	14	1	4	-2	1	-6
CCN1CCN(S(=O)(=O)c2ccc(Cl)c(C(=O)Oc3ccc(CC(=O)OC)cc3)c2)CC1	-1	3	-1	3	-3	-12
Cc1ccc(N(c2ncnc(N)c2[N+](=O)[O-])C2CCCCC2)cc1	-3	0	-22	49*	-7	-8
OC(CN1CCOCC1)CN(c1ccccc1)c1ccccc1 (stereo not drawn)	1	0	0	-1	-8	-6
COc1ccc(COC(=O)C2=C(C)NC(=O)NC2c2ccc(OC)c(OC)c2)cc1 (stereo not drawn)	-3	0	18	-10	4	24*
CCCCCCN1C=CC(=C/C=C(\C#N)C(=O)OCC)C=C1	-16	73*	-38	60*	150*	43*
C[N+]1(CCCOC(=O)C2(c3ccccc3)CCCC2)CCOCC1	-7	0	-23	100*	-9	7
Cc1cccc(NC(=O)CSCC(=O)N(C)Cc2c(F)cccc2Cl)c1	-11	2	-10	9	-6	-1
CC(C)C[C@@H]1CN=C(N)N1C[C@@H]1CCCN1C[C@H](C)N1C[C@@H](Cc2ccccc2)N(CCc2ccc(Cl)c(Cl)c2)C1=N	10	0	-22	13	-8	-13
COc1ccc2[nH]c3c(c2c1)CCN1C(=O)C(CC(=O)NC/C=C(\C)CCC=C(C)C)C[C@H](C(=O)N(C(C)C)C(C)C)[C@@]31C (stereo partly drawn)	17	1	8	-11	-6	-1
C/C(N)=C(/C#N)C(=O)COC(=O)c1ccc(NC(N)=O)cc1	14	0	1	-16	-2	-7
CCCCCn1c(=O)[nH]c2cc(C(=O)O)ccc2c1=O	11	0	10	-9	0	-1
CCc1ccc(N(C(=O)c2snc(C(N)=O)c2N)C(C(=O)NCC2CCCO2)c2ccco2)cc1 (stereo not drawn)	-23	5	-9	15	-4	-8
COc1ccc(NC(=O)/C(C#N)=C\c2ccc(N3CCOCC3)o2)cc1	-20	54*	-36	31*	69*	35*
CCCCc1ccc(NC(=O)CSc2nc(=O)n3cc(C)ccc3n2)cc1	-14	0	11	-22	0	4
Cc1cc(N2C(=O)C3C4C=CC(C4)C3C2=O)ccc1NC(=O)c1cccs1 (stereo not drawn)	-13	-1	3	-7	-7	47*
CC(C)C(C(=O)N1CCN(Cc2ccccc2)CC1)c1ccccc1 (stereo not drawn)	3	2	-28	89*	-8	1
O=C(C1CCN(S(=O)(=O)c2ccccc2F)CC1)N1CCc2ccccc2C1	-8	5	0	5	-5	-11
O=C(O)c1ccc2c(c1)C(=O)N(c1cccc(-c3nc4ccccc4s3)c1)C2=O	-6	0	2	-6	-4	24*
Cc1ccc(S(=O)(=O)N2CCc3ccccc3CC2)cc1	-21	1	-14	23	-2	-1
